Compound activity as filed in PubChem BioAssay.
Shown are actives, neighbours in structure and some others; about 19% of the full set was active somewhere.
TDP1 cell CPT – DT40-hTDP1 cell growth loss with CPT; AID 686979; 12% of 420,000 active; Potency, µM (highest dose often 46.2 µM), for the others: at the highest dose activity change, negative = growth inhibition, actives largely listed as inhibitors; chicken DT40 Tdp1-/-;hTDP1 cells + 20 nM CPT, ATP luminescence, 48 h; note: potency is the fitted concentration of half-maximal effect; nearly all actives have a fitted effect of over 55% in size
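Chicken DT40 Tdp1-/- cells complemented with human TDP1, 400 cells/well, exposed to compounds plus 20 nM camptothecin for at least 48 h at 37 C; viability read as ATP content by CellTiter-Glo luminescence.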
ELG1 repair inh – blocks ELG1-dependent DNA repair in HEK293T cells. 2.3% of 330,000 active. Potency, µM (top dose mostly 46.1 µM), for the others: at the top dose activity change, negative = inhibition, most hits filed as inhibitors. HEK293T ELG1-luciferase reporter, luminescence, 16 h; DNA damage induced by 5-fluorouridine; note: potency is the fitted concentration of half-maximal effect; nearly all actives have a fitted effect of over 55% in size
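HEK293T cells expressing luciferase-tagged ELG1 (2,000/well) received 5-Fluorouridine plus compound or DMSO for 16 hr at 37 °C. Luciferase was read by ONE-Glo luminescence after 30 min at room temperature.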
Giardia kill – kills Giardia lamblia. AID 540267. activity change, % at 7.66 µM, hits read low. 0.15% of 340,000 active. Giardia lamblia trophozoite viability; in the data active = activity change below about -80%; inconclusive = between about -30% and that limit;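 note: parasites exposed to compound for two days anaerobically before the ATP read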
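ATP-content bioluminescence gauges trophozoite survival. Cells (100/well) receive compound and incubate anaerobically for 48 hrs at 37 deg C; detection reagent follows for 15-30 min at room temperature.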
TDP1 cell noCPT – qHTS for Inhibitors of human tyrosyl-DNA phosphodiesterase 1 (TDP1): qHTS in cells in absence of CPT; DT40 Tdp1-/- hTDP1 cells, no CPT, ATP luminescence, 48 h; Potency, µM (series often up to 46.2 µM), for the others: top-dose activity change, negative = growth inhibition, actives largely listed as inhibitors; 15% of 420,000 active; note: potency is the fitted concentration of half-maximal effect; nearly all actives have a fitted effect of over 55% in size
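Chicken DT40 Tdp1-/- cells stably complemented with human TDP1 were seeded at 400 cells/well with DMSO in place of 20 nM camptothecin. After compound pinning, cells grew at least 48 hr at 37 °C; viability read by CellTiter-Glo luminescence.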
IL-1B inflam inh – inflammasome signaling inhibition, IL-1 beta readout. THP-1 LPS/ATP IL-1B secretion, AlphaLISA, 16 h; active compounds read low. activity change, % at 57.5 µM. 4.7% of 360,000 active; in the data active = activity change below about -50%; inconclusive = mostly about -30% to -49%
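Secreted IL-1B measured by AlphaLISA bead assay after 16 h compound exposure of THP-1 cells; compounds (final up to 57.5 uM) added 1 h before LPS (250 ng/mL) and ATP (1.25 mM) stimulation; lower signal means less secretion.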
TDP1 inh – TDP1 (human) enzyme inhibition | Q9NUW8 | recombinant TDP1, AlphaScreen DNA substrate cleavage | Potency, µM (titrated, usually from 130 µM), without a hit: at the top dose activity change, negative = inhibition, actives largely listed as inhibitors | 0.28% of 350,000 active | AID 485290; note: potency is the fitted concentration of half-maximal effect; nearly all actives have a fitted effect of over 40% in size
Target sequence (Q9NUW8 whole entry, looked up): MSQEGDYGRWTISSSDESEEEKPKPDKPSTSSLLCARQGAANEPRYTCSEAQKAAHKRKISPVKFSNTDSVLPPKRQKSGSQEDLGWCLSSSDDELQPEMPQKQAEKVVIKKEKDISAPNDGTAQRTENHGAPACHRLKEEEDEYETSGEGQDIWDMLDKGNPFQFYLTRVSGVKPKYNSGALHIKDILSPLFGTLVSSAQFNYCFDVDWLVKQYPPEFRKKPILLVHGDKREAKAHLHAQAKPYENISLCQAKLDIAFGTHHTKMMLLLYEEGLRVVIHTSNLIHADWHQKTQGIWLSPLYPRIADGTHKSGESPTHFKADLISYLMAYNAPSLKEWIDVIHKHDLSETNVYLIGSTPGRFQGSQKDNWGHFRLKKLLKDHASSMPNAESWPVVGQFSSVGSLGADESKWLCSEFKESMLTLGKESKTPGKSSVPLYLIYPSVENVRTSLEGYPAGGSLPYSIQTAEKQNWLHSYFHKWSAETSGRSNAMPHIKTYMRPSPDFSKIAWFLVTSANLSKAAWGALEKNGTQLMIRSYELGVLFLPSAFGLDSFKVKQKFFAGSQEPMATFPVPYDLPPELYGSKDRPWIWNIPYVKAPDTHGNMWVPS
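Recombinant E. coli-expressed Tdp1 (1 nM) preincubated with compound 15 min at RT, then 5'-biotin/3'-phosphotyrosine-FITC DNA substrate (15 nM) added for 5 min. AlphaScreen beads (10 ug/ml) added, 10 min RT; tyrosine-FITC cleavage read as signal loss.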
The depositor's hits bear a star; ? = inconclusive; · = not tested or not shown; [ ] = another dose, or the depositor's remark. Unless noted, calls come from the whole dose curve; as a rule, active = well fitted curve in the direction sought with a large enough effect; inconclusive = small, poorly fitted or top-dose-only effect, or another doubt; inactive = no such curve, though single readings can be large; an effect the other way counts as inactive or inconclusive. % is set by controls: 0 for no effect and ±100 for the full control effect.

SMILES	TDP1 cell CPT	ELG1 repair inh	Giardia kill	TDP1 cell noCPT	IL-1B inflam inh	TDP1 inh
CNC(=S)N/N=C/c1cn(Cc2c(F)cccc2Cl)c2ccccc12	?	?	15	12µM*	38	8%
CCc1nn(CC(=O)NC2CC2)c(=O)c2cc3c(OC)cccc3n12	-9%	·	·	?	·	5%
Cc1nc(C)c(CC(=O)N2CCc3c([nH]c4ccccc34)C2c2ccccn2)s1 (centres undefined)	-7%	?	-6	?	-14	·
CC1CCN(c2ccc(NC(=O)Cn3c(=O)oc4ccccc43)cc2)CC1	?	6%	16	0%	-2	3%
OC(c1cc(-c2ccc(C(F)(F)F)cc2)nc(C(F)(F)F)c1)C1CCCCN1 (centres undefined)	1.6µM*	?	-3	6.5µM*	-104*	-4%
Cc1nn(-c2ccc(C(=O)O)cc2)c(C)c1Cl	-11%	?	-18	-25%	-7	3%
O=C(CSc1nc2ccccc2s1)Nc1ccc(N2CCOCC2)c(Cl)c1	16µM*	-8%	-13	21µM*	-4	4%
CC(C)(C)c1nc(SCC(=O)N2CCCC2)c2ccccc2n1	21µM*	10%	-9	16µM*	-18	3%
CC1CN(S(=O)(=O)c2cccc(C(=O)N(CCc3ccccc3)Cc3ccccc3)c2)CC(C)O1 (centres undefined)	7.3µM*	?	0	5.8µM*	-23	11%
Cc1ccc(CNCc2c(C(=O)O)c(C)n(Cc3ccc(C)cc3)c2C)cc1	?	·	·	?	·	5%
CCOc1ccc(C(=O)Nc2cccc3ncccc23)cc1Cl	23µM*	1%	9	?	8	·
O=C(OCC(=O)N1CCCc2ccccc21)c1cnc(Cl)c(Cl)c1	-9%	28%	0	7%	-85*	-1%
Cc1cc2oc(=O)cc(CN(C)Cc3ccccc3)c2cc1C	?	·	·	?	26	·
N#CC1=C(N)Oc2n[nH]c(-c3ccccc3)c2C1c1ccsc1 (centres undefined)	?	?	7	12µM*	40	1%
Cc1ccc(-c2nc3ccccc3[nH]2)cc1NC(=O)c1ccc2c(c1)OCO2	?	?	-28	?	-17	4%
C=CCNc1cc(C(F)(F)F)nc(-c2ccccn2)n1	18µM*	20%	-8	?	-5	4%
O=C(COC(=O)c1cccc(S(=O)(=O)N2CCOCC2)c1)NCCc1ccccc1	9%	-19%	3	1%	5	0%
COc1ccc(NC(=O)c2c(C)oc3ccc(O)c(CN4CCCCCC4)c23)cc1Cl	26µM*	·	·	?	·	4%
N#Cc1ncc(Br)cn1	2%	·	·	-1%	·	·
COc1ccccc1N1CCN(S(=O)(=O)c2cc(C(=O)Nc3ccc(Oc4ccccc4)cc3)ccc2F)CC1	3.3µM*	·	·	5.8µM*	·	13%
COc1cc2c(cc1OC)[C@H](C)N(CC1C(=O)O[C@@H]3C[C@@]4(C)CCC[C@H](C)[C@@]45OC5[C@H]13)CC2 (some centres undefined)	-26%[9.04 µM]	·	·	?	·	6%
CCN(CC)S(=O)(=O)c1ccc(C(=O)Nc2cc(C)on2)cc1	-10%	2%	-13	-7%	3	·
COCCN(C(=S)Nc1ccccc1OC)C(C)c1cccs1 (centres undefined)	23µM*	-2%	-17	29µM*	7	-1%
CC1CCC(C(C)C)C(OC(=O)Cn2nnc3c(cnn3-c3ccccc3)c2=O)C1 (centres undefined)	?	16µM*	5	?	27	·
Cc1cc2nc(-c3cccc(Cl)c3)c(Cc3ccccc3)n2c(C)c1Br	?	·	·	?	28	·
SMILES	TDP1 cell CPT	ELG1 repair inh	Giardia kill	TDP1 cell noCPT	IL-1B inflam inh	TDP1 inh
CCOC(=O)C(=CNc1cc(C)ccc1C)C(=O)OCC	?	?	-3	16µM*	-24	-8%
Cn1c(=O)n(Cc2ccc(Br)cc2)c2ccccc21	?	3%	17	?	-108*	6%
Cn1ccc2c(-c3cccnc3)cc3c(c21)C1CCC3C1 (centres undefined)	?	·	·	?	1	·
COc1ccc(CCC(=O)NC2CC(=O)N(c3ccc(C)c(C)c3)C2)cc1 (centres undefined)	-2%	·	·	-18%	·	-3%
Cc1ccc(-n2c(C)cc(C(=O)CSc3n[nH]c(N)n3)c2C)cc1	?	?	-25	13µM*	9	7%
S=C(NCc1ccc2c(c1)OCO2)Nc1ccc(-c2nc3ccccc3[nH]2)cc1	21µM*	?	-18	18µM*	?	7%
COc1ccc(Cl)cc1S(=O)(=O)N1CCC(C(=O)NCCC2=CCCCC2)CC1	23µM*	-8%	-4	?	-17	2%
CCc1ccc(-c2cc(C(=O)NN3CCOCC3)c3ccccc3n2)cc1	8.2µM*	?	0	1.3µM*	-19	4%
CC(C)N1CCc2c(sc(NC(=O)c3ccc(S(=O)(=O)N4CCc5ccccc54)cc3)c2C(N)=O)C1	23µM*	-10%	-10	?	19	·
CCOC(=O)C1=C[C@@H](C(C)C)N(S(=O)(=O)c2ccc([N+](=O)[O-])cc2)[C@H]1c1ccccc1	?	·	·	?	-1	·
O=C(Nc1nnc(-c2ccccc2)o1)c1cc(Cl)sc1Cl	7.3µM*	14%	0	9.2µM*	0	6%
CN1CCN(c2ncc3nc(-c4cccs4)c(=O)n(CCc4ccccc4)c3n2)CC1	-13%	·	·	-29%	·	·
Cc1ccc(S(=O)(=O)c2nnn3c2nc(Nc2ccc(C(C)C)cc2)c2sccc23)cc1C	4.1µM*	·	·	4.6µM*	·	0%
COc1ccccc1-c1nnc2sc(COc3ccc(Cl)cc3Cl)nn12	?	-1%	26	?	-76*	4%
